Results as given in PubChem BioAssay.

Assay: JC-1 mitochondrial signal, unstimulated adipocytes – cell-based, JC-1 fluorescence, 3T3-L1 adipocytes, 24 h, 100 nL compound, profiling panel (AID 1168); also: test concentration not given here
Conditions: JC-1 mitochondrial fluorescence, higher = more signal, called active from +8 up or from −8 down

z-score, inactive:
[N-]=[N+]=NCc1ccccc1C[C@@]1(C(=O)N2CCCCC2)N=C(c2ccc(OCCCO)cc2)O[C@@H]1c1ccccc1 -0.209, O=C1O[C@@H](c2ccccc2)[C@@H](c2ccccc2)N2[C@@H](c3ccc(OCCO)cc3)[C@]3(C(=O)Nc4ccccc43)[C@@H](C(=O)O)[C@H]12 -0.174, CC(CO)N1C(=O)[C@@H]2[C@H]3C(=O)OCC=C[C@H]3OC23C=CCN(C(C)(C)C)C(=O)[C@@H]13 (stereo partly specified) -0.172, CN1C(=O)C2C=CC(C(O)c3cccc4ccccc34)N(N3CCCCC3)C2C1=O (stereo unspecified) -1.53, CN(C)C(=O)[C@]1(CCS(=O)(=O)c2ccccc2)N=C(c2ccc(OCCCO)cc2)O[C@@H]1c1ccccc1N=[N+]=[N-] -0.00563, COC(=O)[C@@]1(Cc2ccc(F)cc2)[C@H]2c3cc(C(=O)N4CCCC4)n(CCc4ccc(O)c(O)c4)c3C[C@H]2CN1C(=O)c1ccccc1 -0.461, CN(C)CCCNC(=O)[C@@]1(c2ccc([N+](=O)[O-])cc2)CC(=O)N(CC23CC4CC(CC(C4)C2)C3)[C@@H]1c1ccc(CO)cc1I 1.94, Cc1cc(C)c(C(O)C2C=CC3C(=O)NC(=O)C3N2Nc2ccc(Cl)cc2Cl)c(C)c1 (stereo unspecified) -0.143, COCCOC(=O)N1C(=O)[C@@]2(c3cc(C#CC4=CCCCC4)ccc31)[C@H](c1ccc(OCCO)cc1)N1[C@H](c3ccccc3)[C@H](c3ccccc3)OC(=O)[C@H]1[C@@H]2C(=O)N1CCN(c2ncccn2)CC1 1.46, C=CCC(OC(C)=O)[C@@H]1[C@@H](N(Cc2ccc(-c3ccccc3)cc2)C(=O)Cc2ccc(F)cc2)c2cc(OCCCO)ccc2N1C(=O)Cc1ccc(OC)cc1 (stereo partly specified) -1.02, COC(=O)[C@@]1(Cc2ccc(OC)cc2)[C@H]2c3cc(C(=O)N(C)C)n(C[C@H](O)CO)c3C[C@H]2CN1C(=O)c1ccccc1 -0.871, Cn1cccc1C(O)C1C=CC2C(=O)NC(=O)C2N1Nc1ccc(Cl)cc1Cl (stereo unspecified) -1.36, COc1ccc([Si](C)(C)[C@@H]2[C@@H](CC(=O)N(CCO)Cc3ccccc3)O[C@]3(C(=O)N(Cc4cccc(N5C(=O)c6cccc7cccc5c67)c4)c4ccccc43)[C@H]2C)cc1 2.03, Cc1ccc(S[C@]2(C(=O)NCC(F)(F)F)CC(=O)N(Cc3ccccc3C(F)(F)F)[C@@H]2c2ccc(CO)cc2I)cc1 0.0898, CCOc1cc(C(O)C2C=CC3C(=O)N(c4ccccc4)C(=O)C3N2Nc2ccc(C#N)cc2)ccc1O (stereo unspecified) -1.55, COCCOC(=O)N1C(=O)[C@@]2(c3ccccc31)[C@H](C(=O)N1CCN(c3ncccn3)CC1)[C@H]1C(=O)O[C@H](c3ccccc3)[C@H](c3ccccc3)N1[C@@H]2c1ccc(O)cc1 -0.107, CCCC[C@@H]1C[C@H]1[C@@H](NC(=O)c1cccs1)c1ccc(C(F)(F)F)cc1 -1.23, COC(=O)c1ccc([C@H](NC(=O)c2ccco2)[C@]2(C)C[C@H]2C2CCCCC2)cc1 -1.02, O[C@@H](Cc1ccccc1)[C@@H](/C=C/C1CC1)N(CC#Cc1ccccc1)Cc1cccc(Cl)c1 0.274, N#Cc1ccc(C(O)C2C=CC3C(=O)N(c4ccccc4)C(=O)C3N2Nc2ccccc2)cc1 (stereo unspecified) 0.693, CC(C)N1C(=O)c2ccccc2[C@@H](C(=O)NC2CC2)[C@@H]1c1ccc(CO)cc1 0.319, COC(=O)c1nc2oc1CC[C@@H](CO)NC(=O)N(C)Cc1cnnn1C[C@H](Cc1ccccc1)NC2=O 1.25, C=CCNC(=O)[C@@H]1[C@H]2C(=O)O[C@H](c3ccccc3)[C@H](c3ccccc3)N2[C@H](c2ccc(O)cc2)[C@@]12C(=O)N(C(=O)OCCOC)c1ccc(C#CC3(O)CCCCCC3)cc12 0.8, O=C1C=C(c2ccccc2)C(=O)c2ccc([C@H]3Oc4ccccc4S(=O)(=O)N4CCC[C@@H]34)cc21 -1.83, C=C(COC)/C(=C/C[C@H](OC(C)=O)c1ccc(OCCO)cc1)c1cc(C(=O)OC)ccc1OC 1.57, CC(C)[Si](C#C[Si](C(C)C)(C(C)C)C(C)C)(O[C@H](C)c1cn([C@H](CO)Cc2ccccc2)nn1)C(C)C 0.727
